According to the supplement of paper PMC7858590:

System: human monocyte-derived macrophages (polarized)
Assay: cell shape (eccentricity) Z-score vs DMSO control; higher = more elongated, M2-like morphology
Details: 5 µM; 24 h; macrophage state: M1-polarized (IFNg + TNFa), cytokines present during treatment
Protocol: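 Primary-screen hits were rescreened on polarized hMDMs with the differentiating cytokines (IL-4 + IL-13 or IFNg + TNFa) kept in the medium during treatment with compound at 5 uM for 24 h. The eccentricity Z-score vs DMSO wells is averaged over experiments.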

Row | SMILES | cell shape (Z-score)
1 | Cc1ccc2c(=O)c3ccccc3n(CCCN)c2c1C | -0.216
2 | O=C1Cc2c([nH]c3ccc([N+](=O)[O-])cc23)-c2ccccc2N1 | 4.68
3 | COc1cc2ncnc(Nc3ccc(F)c(Cl)c3)c2cc1OCCCN1CCOCC1 | -0.66
4 | O=C(CCCCCCC(=O)Nc1ccccc1)NO | -0.801
5 | C=CCn1c(=O)c2cnc(Nc3ccc(N4CCN(C)CC4)cc3)nc2n1-c1cccc(C(C)(C)O)n1 | 5.45
6 | O=c1ncccn1[C@@H]1O[C@H](CO)[C@@H](O)[C@H]1O | -0.513
7 | NC(=O)Nc1sc(-c2ccc(F)cc2)cc1C(N)=O | 7.48
8 | COc1ccc(-c2cc(=O)c3c(O)cc(OC)c(OC)c3o2)c(OC)c1 | -4.83
9 | CCCCCCCCCCC(C)(C)C(=O)Nc1c(OC)cc(OC)cc1OC | -3.18
10 | CCC[C@H](N[C@@H](C)C(=O)N1[C@H](C(=O)O)C[C@@H]2CCCC[C@@H]21)C(=O)OCC | -1.48
11 | COc1cc(C2OC(c3cc(OC)c(OC)c(OC)c3)C(C)C2C)cc(OC)c1OC (stereo not given) | 4.93
12 | COc1ccc2oc(-c3ccccc3OC)cc(=O)c2c1 | 0.285
13 | N#Cc1ccc(COC[C@H]2O[C@@H](n3c(NCc4ccc(Cl)c(Cl)c4)nc4c(N)ncnc43)[C@H](O)[C@@H]2O)cc1 | -3.47
14 | CC1C(=O)C(=O)[C@@H]2O[C@@H]2C1=O (stereo not given in full) | -0.0615
15 | CC(C)(C)n1nc(-c2cccc3ccccc23)c2c(N)ncnc21 | 6.74
16 | CN1CCN(c2nc(C3=C(c4c[nH]c5ccccc45)C(=O)NC3=O)c3ccccc3n2)CC1 | -0.285
17 | Nc1nc(N)c2nc(-c3cccc(O)c3)c(-c3cccc(O)c3)nc2n1 | 2.64
18 | COCc1c(C(C)C)nc(C(C)C)c(/C=C/[C@@H](O)C[C@@H](O)CC(=O)O)c1-c1ccc(F)cc1 | 9.45
19 | O=C(/C=C/c1cccc(S(=O)(=O)Nc2ccccc2)c1)NO | -3.19
20 | N[C@@H](CC(=O)N1CCn2c(nnc2C(F)(F)F)C1)Cc1cc(F)c(F)cc1F | 2.26
21 | c1ccc(-c2[nH]ncc2-c2ccnc3ccccc23)nc1 | 2.26
22 | c1ccc2c(Oc3nc(Nc4ccc(N5CCOCC5)cc4)c4ncn(C5CCCCC5)c4n3)cccc2c1 | 9.34
23 | CC(C)C[C@H](NC(=O)CNC(=O)c1cc(Cl)ccc1Cl)B(O)O | 0.365
24 | Cc1cc(O)cc(=O)o1 | 7.71
25 | O=C(O)C[C@H](O)C[C@H](O)/C=C/c1c(C2CC2)nc2ccccc2c1-c1ccc(F)cc1 | 5.72
26 | Cc1nn(C)c2nc(NNC(=O)Nc3cc(Cl)nc(Cl)c3)cc(C(C)C)c12 | 7.42

Same assay, conditions: 5 µM; 24 h; macrophage state: M2-polarized (IL-4 + IL-13), cytokines present during treatment

Row | SMILES | cell shape (Z-score)
27 | OC1(c2ccc(Cl)c(C(F)(F)F)c2)CCN(CCCC(c2ccc(F)cc2)c2ccc(F)cc2)CC1 [Penfluridol] | -10.9
28 | COCCCC/C(=N\OCCN)c1ccc(C(F)(F)F)cc1 | -6
29 | CCC[C@H](NC(=O)/C(C#N)=C/c1cccc(Br)n1)c1ccccc1 | -2.53
30 | O=C(O)Cc1nn(Cc2ccc(Br)cc2F)c(=O)c2ccccc12 | -1.61
31 | Cc1cc(CC(C)CC(C)(C)C)n(O)c(=O)c1 (stereo not given) | 0.506
32 | CNCCC(Oc1ccc(C(F)(F)F)cc1)c1ccccc1 (stereo not given) | 7.81
33 | CN[C@H]1CC[C@@H](c2ccc(Cl)c(Cl)c2)c2ccccc21 | -4.29
34 | CC(=O)OCC(=O)[C@@]1(O)[C@H](OC(C)=O)C[C@H]2[C@@H]3CCC4=CC(=O)C=C[C@]4(C)[C@@]3(F)[C@@H](O)C[C@@]21C | -9.46
35 | CCCS(=O)(=O)Nc1ccc(F)c(C(=O)c2c[nH]c3ncc(-c4ccc(Cl)cc4)cc23)c1F [Vemurafenib] | -1.16
36 | COc1cc(C=O)cc2c1[nH]c1ccccc12 | -3.04
37 | Cc1cc2cc3c(C)cc(=O)oc3c(C)c2o1 | 1.88
38 | CC(=O)OCCNC(=O)c1cccnc1 | 2.01
39 | OC(CN1CCNCC1)Cn1c2ccc(Br)cc2c2cc(Br)ccc21 (stereo not given) | -13.7
40 | C=C(NC(=O)C(=C)NC(=O)c1csc(C2=N[C@@H]3c4csc(n4)[C@H]4NC(=O)c5csc(n5)[C@H]([C@](C)(O)[C@@H](C)O)NC(=O)[C@H]5CSC(=N5)/C(=C/C)NC(=O)[C@H]([C@@H](C)O)NC(=O)c5csc(n5)[C@]3(CC2)NC(=O)[C@H](C)NC(=O)C(=C)NC(=O)[C@H](C)NC(=O)[C@H]([C@@H](C)CC)N[C@@H]2C=Cc3c([C@H](C)O)cc(nc3[C@H]2O)C(=O)O[C@@H]4C)n1)C(N)=O | -11
